# Results: PubChem BioAssay (NCI)
# This is part of a sample that, as a whole, favours compounds with a hit. Of some 83,000 tested, about 20% had one in any assay.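 Single-concentration screen, 48 h exposure, 96-well plates. Endpoint: percent growth. Below 10 = active.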 Unmarked numbers belong to inactive results. The source made the active and inactive calls.
# Assays:
# Assay in all cases: NCI-60 one-dose screen, 48 h (100 = growth as untreated, 0 = no growth, -100 = all killed)
# Details in all cases: 10 µM unless noted
# T-47D breast = system: T-47D breast
# BT-549 breast = system: BT-549 breast
# MDA-MB-435 melanoma = system: MDA-MB-435 melanoma
# SW-620 colon = system: SW-620 colon
# MCF7 breast = system: MCF7 breast
# HCT-116 colon = system: HCT-116 colon
# HCC-2998 colon = system: HCC-2998 colon
# KM12 colon = system: KM12 colon
Structure (SMILES),growth (T-47D breast),growth (BT-549 breast),growth (MDA-MB-435 melanoma),growth (SW-620 colon),growth (MCF7 breast),growth (HCT-116 colon),growth (HCC-2998 colon),growth (KM12 colon)
COc1ccc(/C=C/c2ccc3ccccc3n2)c(OC)c1,72.8%,67.8%,-5.31% (active),38.1%,57%,62.3%,72.4%,52.5%
CCC1S/C(=N\N=C(\C)c2cc3cc(Cl)ccc3o2)N(c2ccccc2)C1=O (configuration not stated),88.5%,119%,96.4%,90%,100%,84.2%,83.2%,91.6%
Cc1cccc(-c2nc(Nc3ccc4ncsc4c3)c3ccccc3n2)n1,34.6%,87.9%,60.4%,79.8%,9.7% (active),77.4%,116%,63.1%
CC(C)=CCNc1ncnc2c1ncn2C1OC(CO)C(O)C1O (configuration not stated),-57% [1 mM] (active),-51.7% [1 mM] (active),23.9% [1 mM],-2.16% [1 mM] (active),-60.7% [1 mM] (active),-13.7% [1 mM] (active),-62.5% [1 mM] (active),10.6% [1 mM]
Cc1nn(-c2cc(NC3CCC(O)CC3)c3c(=O)[nH]c(CCC(F)(F)F)cc3c2)c2c1C(=O)CC(C)(C)C2 (configuration not stated),62.9%,43.8%,19.3%,24.1%,26.5%,38%,10.9%,23.4%
Cc1ccc2nc(-c3ccc(C(=O)NNC(=S)Nc4ccccc4)cc3)[nH]c2c1,86.3%,90.6%,97.8%,108%,79.5%,84.6%,103%,94.8%
CN(CCCNC(=O)CCOCCOCCOCCNC(=O)Cc1ccc2ccc3cccc4ccc1c2c34)CCCNc1cc(-c2ccc3ccccc3c2)nc2ccccc12,-80.9% (active),-83.6% (active),-79.6% (active),-79.6% (active),-82.3% (active),-98.2% (active),-87.4% (active),-86.6% (active)
O=C(NNC(=O)c1ccc(NC(=O)c2ccccn2)cc1)Nc1ccc2ccccc2c1,106%,107%,110%,116%,96%,102%,121%,102%
O=C(/C=C/c1ccc(Oc2ccc(Br)cc2)cc1)c1ccc(Br)cc1,92.3%,110%,93%,93.7%,73%,97.6%,95.5%,95.7%
Cc1ccc(/C=C/C(=O)Nc2ncc(Cc3ccc(F)cc3)s2)o1,58.5%,68.9%,-25.9% (active),24.6%,14%,33.5%,48.8%,21%
Nc1nc(N)c2c(n1)NC(c1cccc(Nc3ccnc4cc(C(F)(F)F)ccc34)c1)CC(c1ccccc1)=N2 (configuration not stated),83.4%,114%,-30.4% (active),32.4%,16.9%,21%,54.2%,33.5%
COc1cc(C(=O)c2c(-c3ccccc3)oc3c(OC)cccc23)cc(OC)c1OC,58.2%,-5.83% (active),-28.9% (active),20.1%,10.1%,-8.11% (active),-4.94% (active),3.21% (active)
COc1ccc(C(=O)/C=C/c2ccc(N3CCCCC3)cc2)cc1OC,76.6%,87.4%,103%,102%,90.4%,82.7%,107%,98.9%
C/C(=N\O)[C@@H]1CC[C@]2(CO)CC[C@]3(C)[C@H](CC[C@@H]4[C@@]5(C)CCCNC(C)(C)[C@@H]5CC[C@]43C)[C@@H]12,72.5%,90.5%,79.5%,88.5%,50.9%,76.5%,103%,83.6%
